Compounds with a hit are over-represented: about 4.1% of the library has one in this group of screens.
AmpC inh detg = AmpC beta-lactamase inhibition with detergent present | P00811 | AmpC hydrolysis of nitrocefin, absorbance 480 nm, 0.01% Triton | Potency, µM (doses to about 114 µM), usual class: inhibitors | hit rate 0.041% among 370,000; also: nearly all actives have a fitted effect of over 25% in size
Target sequence (P00811 whole entry, looked up): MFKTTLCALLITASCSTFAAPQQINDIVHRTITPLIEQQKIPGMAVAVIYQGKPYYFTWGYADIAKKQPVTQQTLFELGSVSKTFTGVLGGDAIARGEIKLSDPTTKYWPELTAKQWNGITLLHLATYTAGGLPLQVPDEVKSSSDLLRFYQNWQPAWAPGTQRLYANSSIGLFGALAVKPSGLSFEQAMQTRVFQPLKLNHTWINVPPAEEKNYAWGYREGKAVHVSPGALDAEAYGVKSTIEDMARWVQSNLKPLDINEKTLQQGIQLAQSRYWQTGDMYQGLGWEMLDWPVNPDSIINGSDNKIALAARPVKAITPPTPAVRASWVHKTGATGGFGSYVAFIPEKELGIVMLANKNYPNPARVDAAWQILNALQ
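AmpC (5.3 nM in the dispensed reagent) in 20 mM phosphate pH 7.0 with 0.01% (detergent screen) or 0.0001% Triton X-100 was preincubated with compounds for 15 min at room temperature. Nitrocefin was then added from an 800 uM solution, and hydrolysis was followed at 480 nm.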
AMA1-RON2 inh = disrupts binding of P. falciparum AMA1 to RON2; hit rate 0.2% among 360,000; AID 720542; Potency, µM (doses to about 58.2 µM), most hits filed as inhibitors; AlphaScreen AMA1-biotinylated RON2 peptide binding; also: nearly all actives have a fitted effect of over 45% in size
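AMA1 (3D7) with his tag at 25 nM final met compounds first, then biotinylated RON2 peptide at 25 nM; detection used donor plus acceptor beads, 10 µg/mL apiece, read by AlphaScreen after 30 min at room temperature.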
AmpC inh no detg = inhibitors of E. coli AmpC beta-lactamase without detergent | P00811 | AmpC nitrocefin hydrolysis, absorbance 480 nm, 0.0001% Triton | Potency, µM (doses to about 57.1 µM), usual class: inhibitors | hit rate 0.52% among 330,000 | AID 485341; also: nearly all actives have a fitted effect of over 20% in size
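20 mM phosphate pH 7.0 + 0.01% (detergent screen) or 0.0001% Triton X-100; 5.3 nM AmpC reagent; cpd preinc 15 min RT; nitrocefin (800 uM stock) to start; A480 q20 s × 4 min; Activity was normalised to no-enzyme and no-compound control wells.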
FMDV inh = foot and mouth disease virus antiviral activity; FMDV antiviral cell-based qHTS; Potency, µM (titrated, usually from 57.9 µM), most hits filed as inhibitors; hit rate 1.2% among 410,000; calls by dose curve; tested in HEK293T cells; also: read-out not given here; nearly all actives have a fitted effect of over 45% in size
Sm TGR inh = S. mansoni TGR enzyme inhibition. Q962Y6. purified TGR, DTNB reduction, TNB absorbance 405 nm. Potency, µM (highest dose often 114 µM), usual class: inhibitors. hit rate 3% among 360,000. AID 485364; also: nearly all actives have a fitted effect of over 60% in size
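First, TGR (20 nM dispensed) and NADPH were mixed with compound. Second, a 15 min room-temperature incubation followed. Third, further NADPH and then DTNB were added to start the reaction. Finally, TNB absorbance was monitored kinetically.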
Large screens that a line does not name were inactive. Unless noted, calls follow the shape of the dose curve; as a rule, active = well fitted curve in the direction sought with a large enough effect; inconclusive = small, poorly fitted or top-dose-only effect, or another doubt; inactive = no such curve, though single readings can be large; an effect the other way counts as inactive or inconclusive.

CCn1c(=O)cc(OCC(=O)Nc2ccc(C)cn2)c2ccccc21	AmpC inh detg inconclusive
CCN(CC)S(=O)(=O)c1ccc(N2CCCCC2)c(NC(=O)/C(C#N)=C/c2ccc(OC)cc2)c1	AmpC inh no detg 4µM
Cc1ccccc1C(=O)N(Cc1sccc1C)C1CCS(=O)(=O)C1 (centres undefined)	none (no result: AMA1-RON2 inh, AmpC inh no detg)
O=C(CCCn1c(=O)c2ccccc2n(CC(=O)NCc2ccco2)c1=O)NCc1ccco1	AmpC inh detg inconclusive, Sm TGR inh 25µM
Cc1cc(-c2ccnc(-n3ncc(C(=O)NCC(C)(C)N4CCOCC4)c3C)n2)c(C)s1	none (no result: AmpC inh detg, AMA1-RON2 inh, AmpC inh no detg, Sm TGR inh)
CN(Cc1cccnc1)C(=O)CC1C(=O)NCCN1CC(c1ccccc1)c1ccccc1 (centres undefined)	Sm TGR inh inconclusive
Oc1ccc(O)c(Cc2nc3ccccc3[nH]2)c1	Sm TGR inh 6.3µM
COc1ccc(S(=O)(=O)NCCc2sc(-c3cccc(C)c3)nc2C)cc1	none (no result: AMA1-RON2 inh, AmpC inh no detg)
CN(Cc1ccncn1)C(=O)CC1C(=O)NCCN1Cc1cccc(Oc2ccccc2)c1 (centres undefined)	Sm TGR inh 45µM
CCCCN(C)CCNC(=O)c1cn(C)c(=O)c2c1c1ccccc1n2C	Sm TGR inh 45µM
N#Cc1cc(Sc2ccccn2)c(Sc2ccccn2)cc1C#N	AmpC inh detg inconclusive
Cc1cc(-c2csc(N)n2)c(C)n1CCC(C)C	FMDV inh 22µM
C=CC(=O)N1C/C(=C/c2ccc(Cl)cc2)C(=O)/C(=C\c2ccc(Cl)cc2)C1	AMA1-RON2 inh inconclusive, FMDV inh 8.9µM (no result: AmpC inh detg, AmpC inh no detg, Sm TGR inh)
CNc1nc(-c2ccccc2C)nc2ccccc12	none (no result: AmpC inh detg, AMA1-RON2 inh, AmpC inh no detg, Sm TGR inh)
O=C(CCC1N=C2c3ccccc3N=C(SCc3ccc(F)cc3)N2C1=O)NCc1ccco1 (centres undefined)	Sm TGR inh 25.1µM
COc1ccc(N=Cc2nc(-c3ccccc3)oc2OC(C)=O)cc1	Sm TGR inh inconclusive
O=C(N/N=C/c1cccnc1)c1ccccc1	none
C=CCn1c(SCC(=O)/C(C#N)=C(\C)N)nc2sc(CC)cc2c1=O	FMDV inh 22.4µM
Nc1nn(-c2ccccc2)nc1C(=O)OCc1c(F)cccc1Cl	none (no result: AMA1-RON2 inh, AmpC inh no detg)
Cc1cc(N(C)Cc2ccccc2)n2nc(-c3ccc(C(C)(C)C)cc3)nc2n1	none (no result: AMA1-RON2 inh, AmpC inh no detg)
COCCNC(=O)CCn1c(=O)c2cc(OC)c(OC)cc2n(CC(=O)Nc2ccc(Cl)cc2F)c1=O	none (no result: AMA1-RON2 inh, AmpC inh no detg)
COC(=O)CN1C(=O)[C@H]2[C@@H](c3ccc(C)o3)N3C(=O)CN(Cc4ccc(-c5ccccc5)cc4)C(=O)[C@@]3(C)[C@H]2C1=O	Sm TGR inh 10µM
O=C1C2C3C=CC(CC3)C2C(=O)N1c1ccc([N+](=O)[O-])cc1 (centres undefined)	Sm TGR inh 20µM
Cn1nnnc1SCC(=O)NCCCc1ccccc1	none
CC(C)Cc1ccc(C(C)C(=O)Nc2nccs2)cc1 (centres undefined)	none (no result: FMDV inh)
O=[N+]([O-])c1ccc(N2CCOCC2)c2c1no[n+]2[O-]	AMA1-RON2 inh inconclusive, FMDV inh 10µM (no result: AmpC inh detg, AmpC inh no detg, Sm TGR inh)
Cc1ccc(NC(=O)CSc2nnc3nc(C)cc(C)n23)cc1	none (no result: AMA1-RON2 inh, AmpC inh no detg)
CC(C)(C)c1ccc(/C=N/Nc2cccc(C(=O)O)c2)cc1	FMDV inh 45µM
CCCCNC(=O)N1CCN(c2ccnc3cc(Cl)ccc23)CC1	FMDV inh 32µM
O=C(COc1ccc(Cl)cc1Cl)NC(=S)Nc1ccc(CN2CCOCC2)cc1	FMDV inh 28.2µM

Screening results as filed in PubChem.
